Hit rate of the full screen: of about 16,000 compounds, about 5,100 (32%) were called active. Not shown: some 25% with an inconclusive outcome. This is one part of the list. More than one record can exist for a structure, and the calls need not agree. Unmarked numbers belong to inactive results. The call rests on the fitted dose curve; in most records, active means well fitted curve in the direction sought with a large enough effect; inconclusive means small, poorly fitted or top-dose-only effect, or effect the other way; inactive means no such curve, though single readings can be large or run the other way.
Target: Cytochrome P450 3A4 (Homo sapiens) (UniProt P08684)
Assay: Cytochrome panel assay with activity outcomes
Settings: recombinant CYP, pro-luciferin dealkylation, luminescence, p450-cyp3a4; series mostly up to 57.1 µM; activity, negative = inhibition: at the top concentration
On the % scale 0 is the no-effect control and ±100 the full control effect.

Sequence of Cytochrome P450 3A4 (Homo sapiens) (P08684 whole entry, looked up): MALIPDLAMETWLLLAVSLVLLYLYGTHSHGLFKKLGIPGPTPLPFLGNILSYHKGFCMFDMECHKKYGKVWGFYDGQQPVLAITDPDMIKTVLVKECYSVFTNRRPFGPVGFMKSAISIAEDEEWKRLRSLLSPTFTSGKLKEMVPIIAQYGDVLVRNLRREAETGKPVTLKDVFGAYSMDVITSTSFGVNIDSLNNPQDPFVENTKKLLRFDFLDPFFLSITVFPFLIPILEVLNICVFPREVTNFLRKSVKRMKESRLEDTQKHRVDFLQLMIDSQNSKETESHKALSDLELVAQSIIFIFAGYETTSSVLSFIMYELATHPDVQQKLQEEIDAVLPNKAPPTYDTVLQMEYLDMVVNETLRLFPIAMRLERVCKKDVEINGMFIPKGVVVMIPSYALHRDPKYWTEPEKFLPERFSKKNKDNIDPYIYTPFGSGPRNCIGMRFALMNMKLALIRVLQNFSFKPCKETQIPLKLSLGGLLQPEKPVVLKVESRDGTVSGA

SMILES	activity, negative = inhibition	AC50
O=C(Nc1nnc(C2CC2)s1)C1Cc2ccccc2CN1S(=O)(=O)c1ccccc1F (configuration not stated)	–	7.08 µM (active)
Cc1nc2ccccc2n1CC(=O)N/N=C\c1ccccn1	-14.7%	–
COc1ccc(-n2c(C)n[nH]c2=O)cc1	28.8%	–
CC1=CC(=O)CC(C)(C)[C@]1(O)/C=C\C(C)=C\C(=O)O	-1.41% [at 11.4 µM]	–
CN1CCN(c2ncc3nc(-c4ccc(Cl)cc4)c(=O)n(CCC#N)c3n2)CC1	10.9%	–
CC(=NCCN1CCN(C(=S)Nc2ccccc2)CC1)C1=C(O)CC(C)(C)CC1=O	-20.4% [at 11.4 µM]	–
CC(C)(C)N1C(=O)[C@H]2[C@H]3[C@H](O)[C@H](O)C/C(=N/NC(=O)OCc4ccccc4)[C@@H]3CC[C@@H]2C1=O	-15% [at 11.4 µM]	–
O=c1c(-c2nc3ccccc3s2)cccn1Cc1ccc(Cl)cc1	–	14.1 µM (active)
Cc1ccc(S(=O)(=O)N[C@H]2COC(=O)[C@@H](Cc3ccccc3)NC(=O)[C@@H](C)COC(=O)C/C=C\[C@@H]2C)cc1	-7.89% [at 11.4 µM]	3.98 µM (active)
CCc1nc(N[C@H](C(=O)O)C(C)CC)c2oc3ccccc3c2n1 (some centres not stated)	-3.57%	–
CC(C)CO/N=C1/C[C@@H](O)[C@@H](O)[C@@H]2[C@@H]3C(=O)N(C[C@@H]4CCCO4)C(=O)[C@H]3CC[C@H]12	-0.365% [at 11.4 µM]	–
CCOC(=O)CCN1C(=O)[C@H]2[C@H]3[C@H](O)[C@H](O)C/C(=N/OC[C@@H](O)COCc4ccco4)[C@H]3CC[C@@H]2C1=O	-22.6% [at 11.4 µM]	–
CC1=CC(=C2C(=O)c3ccccc3C2=O)C=C(C)N1Cc1ccco1	–	14.1 µM (active)
O=c1cnc2cnc(Nc3ccccc3)nc2n1Cc1cccs1	–	15.8 µM (active)
COC(=O)C1=C(C)OC(N)=C(C#N)C1c1cc(OC)ccc1OC (configuration not stated)	–	8.91 µM (active)
COC(=O)[C@@]1(Cc2ccccc2)[C@H]2c3cc(C(=O)N4CCCC4)n(Cc4ccc(C)o4)c3C[C@H]2CN1C(=O)c1ccccc1	–	2 µM (active)
CNc1cnn(-c2ccccc2)c(=O)c1Cl	6.78%	–
C#CCSc1nnc(-c2sc(-c3ccccc3)nc2C)n1C	–	1 µM (active)
Cc1cnc(CNc2ncnc3ccc(-c4cccc(C#N)c4)cc23)cn1	–	3.16 µM (active)
O=C(N/N=C/c1c(Nc2cccc(C(F)(F)F)c2)nc2ccccn2c1=O)c1ccccc1	-5.45%	–
O=c1c(-c2ccccc2)nc2cnc(N3CCOCC3)nc2n1Cc1cccs1	-5.52%	–
Cc1cccc(C)c1NC(=O)[C@H](C)N	-11.4% [at 25.6 µM]	–
COc1cc(-c2nnc(SCC3(c4ccccc4)OCCO3)o2)cc(OC)c1OC	–	4.47 µM (active)
CC1Cc2ccccc2N1C(=O)CCN1C(=O)C2C3C=CC(C3)C2C1=O (configuration not stated)	–	1.41 µM (active)
CC(NC(=O)c1ccc(Cn2cc([N+](=O)[O-])cn2)o1)c1ccccc1 (configuration not stated)	–	25.1 µM (active)
CCOc1ccc(N2C(=O)CN=C2Nc2ccccc2F)cc1	3.08% [at 2.29 µM]	–

SMILES	activity, negative = inhibition	AC50
COc1ccc(CNc2nc3ccccc3n2Cc2ccccc2)cc1OC	–	3.98 µM (active)
COc1cccc(-c2nc(Nc3ccncc3)c3ccccc3n2)c1	–	2.51 µM (active)
C[C@@H]1O[C@@H](O)[C@@H](O)[C@H](O)[C@H]1O	-3.34% [at 11.4 µM]	–
CC(=O)NCCc1ccc(O)c(O)c1	-7.98%	–
O=C1c2ccccc2N[C@H](c2cc(Cl)cc(Cl)c2O)N1CCc1ccccn1	–	0.794 µM (active)
CN(C)c1ncc2ncc(=O)n(CCC#N)c2n1	-17.1%	–
OC[C@H]1NC[C@@H](O)[C@@H](O)[C@H]1O	-12.1%	–
CC(C)=CCNc1ncnc2nc[nH]c12	-14.9% [at 11.4 µM]	–
COc1cc(CNCc2ccccn2)ccc1OCc1ccc(Cl)cc1Cl	–	0.501 µM (active)
O=C(Nc1c[nH]c(=O)[nH]c1=O)Oc1ccccc1	-22.1% [at 11.4 µM]	–
COC(=O)c1[nH]c(C)c(/C(O)=C2\C(=O)C(=O)N(CCN(C)C)C2c2cccs2)c1C (configuration not stated)	-29.9%	–
Cn1c(=O)c2[nH]c(CCCCC(=O)O)nc2n(C)c1=O	-10.1% [at 11.4 µM]	–
CC(C)OC(=O)c1cccc(C(=O)Oc2ccc(Br)cc2)n1	3%	–
N[C@@H](CSC(=O)c1ccccc1)C(=O)O	-4.21% [at 11.4 µM]	–
CCc1c(C)c(C#N)c2nc3ccccc3n2c1Nc1c(C)n(C)n(-c2ccccc2)c1=O	–	7.94 µM (active)
CN(C)CCN(c1ccccn1)c1ccccn1	-13.9% [at 11.4 µM]	–
CC(C)(C)c1cc(/C=C(\C#N)C(N)=S)cc(C(C)(C)C)c1O	–	3.98 µM (active)
CC(C)(C)N1C(=O)[C@H]2[C@@H]3[C@H](O)C=CC(=O)[C@H]3CC[C@H]2C1=O	-16.6% [at 11.4 µM]	–
CC1=CC=CN2CC(O)CN=C12 (configuration not stated)	-1.24%	–
O=c1c(-c2ccccc2)nc2cnc(Oc3cccc(Cl)c3)nc2n1C1CC1	6.74%	–
Cn1c(=O)c2[nH]c(COCc3nc4c([nH]3)c(=O)n(C)c(=O)n4C)nc2n(C)c1=O	-0.524% [at 11.4 µM]	–
O=C(CSCc1c(Cl)cccc1Cl)NCc1cccnc1	–	3.16 µM (active)
O=C(c1ccncc1)N1CCC2(CC1)CCN(c1ccccn1)CC2	-20.5%	–
COc1cccc(/C(O)=C2/C(=O)C(=O)N(c3cc(C)on3)C2c2cccs2)c1 (configuration not stated)	–	28.2 µM (active)
O=C(O)c1ccc(Nc2ccnc3cc(Cl)ccc23)cc1O	-7.77% [at 11.4 µM]	–
COc1ccccc1CNc1ccnc(-c2c(C)noc2C)n1	–	5.01 µM (active)

SMILES	activity, negative = inhibition	AC50
Cc1ccc(C(=O)NC(=S)NCC2CCCO2)cc1 (configuration not stated)	-7.78% [at 2.29 µM]	–
Cn1nc(-c2ccc(N3CCOCC3)c(NS(=O)(=O)c3ccc(Cl)cc3)c2)c2ccccc2c1=O	–	1.41 µM (active)
O=C(O)[C@H]1CCCC[C@@H]1C(=O)Nc1nc2ccccc2[nH]1	-6.18% [at 11.4 µM]	–
O=c1/c(=C\c2ccc(O)cc2)sc2n1C(c1ccccc1)C(c1ccccc1)=NN=2 (configuration not stated)	20.5% [at 0.457 µM]	–
CC(C)(C)NC[C@H](O)COc1cccc2c1CCC(=O)N2	-4.68% [at 25.6 µM]	–
O=C(NCc1ccccc1Cl)c1cnccn1	–	1 µM (active)
CC(C)(C)N1C(=O)[C@@H]2[C@H]3C(=CC[C@H]2C1=O)C(=O)[C@H]1O[C@H]1[C@H]3O	-4.13% [at 11.4 µM]	–
C[C@@H](C(=O)NCc1ccccn1)[C@H]1C[C@]1(C)[C@H](NC(=O)OCc1ccccc1)c1ccccc1	–	5.01 µM (active)
COc1ccc(CNc2ncncc2-c2ccccc2CN(C)C)c(OC)c1	–	0.398 µM (active)
COc1ccc(NC(=O)NCCCN2CCCCC2C)cc1 (configuration not stated)	–	inactive
C/C(CCN1CCCCc2nc(C)c(C)cc21)=N\O[C@@H](C)CN1CCCCc2nc(C)c(C)cc21	–	3.98 µM (active)
C[C@@H](CCC(=O)O)C(=O)O	-7.96% [at 11.4 µM]	–
CO[C@H]1COC(=O)[C@H](C)NC(=O)C/C=C\[C@@H](C)[C@H](OC)COC(=O)[C@@H](OCc2ccccc2)/C=C\[C@@H]1C	-29.2% [at 11.4 µM]	–
Cc1ccc(CN2CC34C=CC(O3)C(C(=O)NCc3ccc5c(c3)OCO5)C4C2=O)cc1 (configuration not stated)	–	0.251 µM (active)
CCOc1c2ccc(C(=O)NC3CCCc4ccccc43)cc2nn1C (configuration not stated)	-21%	–
Cc1cc(NCCO)c2ccccc2n1	-18.2%	–
FC(F)(F)c1ccccc1-c1cncnc1NCc1cccs1	–	0.251 µM (active)
O=C(Nc1ccc(Br)cc1)C1CCC(=O)N1Cc1ccccc1Cl (configuration not stated)	-3.06% [at 11.4 µM]	–
CN1CCN(c2ncc3nc(-c4cccs4)c(=O)n(-c4ccccc4)c3n2)CC1	–	31.6 µM (active)
CCc1ccccc1NC(=O)c1ccc(-n2c(C)ccc2C)cc1	–	17.8 µM (active)
O=C(Nc1nnc(CCS(=O)(=O)c2ccc(Br)cc2)s1)c1ccc([N+](=O)[O-])cc1	-8.9% [at 2.29 µM]	–
Cc1ccc(-c2nnc(-c3ccccc3S(=O)(=O)Cc3ccc(Cl)cc3)o2)cc1	–	3.98 µM (active)
COc1ccc(C(NC(=O)c2ccc(-c3ccccc3)cc2)c2ccccc2)cc1 (configuration not stated)	–	0.0355 µM (active)
COCC(C)NCc1cccc(C)c1 (configuration not stated)	1.77%	–

Source: PubChem BioAssay AID1851 (National Center for Advancing Translational Sciences (NCATS), 2009)
